# Assay results published in PubChem BioAssay (NCATS).
# Results filed as inconclusive are left out. Entries that show only a call come without a potency. Activity calls are given as the source filed them. The call rests on the fitted dose curve; in most records, active means well fitted inhibition curve with a large enough effect; inconclusive means small, poorly fitted or top-dose-only effect; inactive means no such curve, though single readings can be large or run the other way.
# Molecular target: Protein phosphatase 1D (Homo sapiens) (UniProt O15297)
# Sequence (O15297 whole entry, looked up): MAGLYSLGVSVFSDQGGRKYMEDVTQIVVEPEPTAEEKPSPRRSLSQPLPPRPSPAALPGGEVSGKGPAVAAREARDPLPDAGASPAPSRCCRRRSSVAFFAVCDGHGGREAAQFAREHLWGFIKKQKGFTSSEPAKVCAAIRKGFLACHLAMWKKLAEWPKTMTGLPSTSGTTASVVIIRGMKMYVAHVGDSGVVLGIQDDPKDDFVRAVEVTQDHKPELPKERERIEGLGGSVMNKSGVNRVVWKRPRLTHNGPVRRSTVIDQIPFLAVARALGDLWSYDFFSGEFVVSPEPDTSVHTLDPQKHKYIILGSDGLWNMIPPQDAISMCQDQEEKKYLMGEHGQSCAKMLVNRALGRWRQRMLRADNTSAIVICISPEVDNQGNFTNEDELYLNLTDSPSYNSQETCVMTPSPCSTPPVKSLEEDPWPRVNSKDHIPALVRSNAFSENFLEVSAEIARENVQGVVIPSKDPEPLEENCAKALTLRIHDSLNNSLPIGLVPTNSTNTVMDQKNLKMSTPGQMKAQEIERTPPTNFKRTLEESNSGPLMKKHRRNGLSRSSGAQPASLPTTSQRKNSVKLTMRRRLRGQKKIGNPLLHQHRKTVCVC
# Test: RapidFire Mass Spectrometry qHTS Assay for Modulators of WT P53-Induced Phosphatase 1 (WIP1) (AID 1347424)
# Settings: WIP1 dephosphorylation of phosphopeptide, RapidFire MS; series mostly up to 63 µM
# Source text: Assay Provider (PI): Nathan Coussens Ph. D.
# National Center for Advancing Translational Sciences (NCATS), Rockville, MD
# National Institute of Health (NIH), Bethesda, Maryland
# WT P53-Induced Phosphatase 1 (WIP1) is a member of the magnesium-dependent serine/threonine protein phosphatase (PPM) family and is induced by P53 in response to DNA damage. In several human cancers, the WIP1 protein is overexpressed, which is generally associated with a worse prognosis. Although WIP1 is an attractive therapeutic target, no potent, selective, and bioactive small-molecule modulator with favorable pharmacokinetics has been reported. Phosphatase enzymes are among the most challenging targets for small molecules because of the difficulty of achieving both modulator selectivity and bioavailability. Another major obstacle has been the availability of robust and physiologically relevant phosphatase assays that are suitable for high-throughput screening.
# Here, we describe two orthogonal biochemical WIP1 activity assays that utilize phosphopeptides from native WIP1 substrates. We optimized a RapidFire MS assay to quantify the enzymatically dephosphorylated peptide reaction product in a 384-well format. Additionally, a redshifted Rhodamine-PBP fluorescence assay was optimized in a 1,536-well format to enable real-time WIP1 activity measurements through the detection of the orthogonal reaction product, Pi. We validated these two optimized assays by quantitative high-throughput screening against the National Center for Advancing Translational Sciences (NCATS) Pharmaceutical Collection and used secondary assays to confirm and evaluate inhibitors identified in the primary screen.
# SEQUENCE No. (e.g., 1, 2, 3, etc.); […] (e.g., Cells, Incubation, Reagent, etc.); VALUE; DESCRIPTION
# 1; Reagent; 50 uL; dispensed assay buffer: 0.1% formic acid in water (10 uL : 40 uL) solution in column 1
# 3; Library Compounds; 63 nL; library compounds in DMSO, columns 3-24
# 4; Control Compounds; 63 nL; DMSO in wells I-P, columns 1-2, GSK830371 (10 uM, final) in wells A-H, column 2
# 5; Time; 1 hr; incubation
# 6; Substrate; 2 uL; VEPPL-pS-QETFS (10 uM) in assay buffer, column 2-24
# 7; Time; 5 min; incubation
# 8; Reagent; 2 uL; 0.5% formic acid in water, columns 2-24
# 9; Reagent; 38 uL; VEPPL-S-QETF*S in 0.1% formic acid, columns 2-24
# 10; Detection; mass spec; RapidFire mass spectrometry
# NOTES (numbers refer to sequence above)
# 1, 2, 6; dispensed reagent in White Nunc 384-well PP microplates (264573); assay buffer: 50 mM Tris-HCl pH 7.5, 30 mM MgCl2, 1 mM TCEP, 0.1 mM EGTA, 75 ug/mL BSA.
# 2, 6, 8, 9; Dispensed with BioRaptr (Beckman Coulter)
# 2, 6, 9; Final concentrations: 10 nM WIP1; 2 uM VEPPL-pS-QETFS; 1 uM VEFFL-S-QETF*S
# 3 & 4; Kalypsys Pintool transfer (Wako USA), Tip wash sequence: water, DMSO, methanol, 20 sec vacuum dry.
# 5 & 7; incubation at room temperature
# 10; RapidFire mass spectrometry read using the Agilent RapidFire 360 (Clausse, 2019)
# Clausse V, et al. Physiologically relevant orthogonal assay for the discovery of small-molecule modulators of WIP1 […] in high-throughput screens. J Biol Chem. 2019, 294(46): 17654-17668. doi:10.1074/jbc.RA119.010201
# Potency means the concentration at half of the fitted maximal effect.
row,SMILES,Potency
1,CC(C)NCC(O)c1ccc(O)c(O)c1 (stereo not given),inactive
2,NS(=O)(=O)c1cc2c(cc1Cl)NCNS2(=O)=O,inactive
3,COc1nc(C)nc(Cl)c1NC1=NCCN1,inactive
4,CC(CCc1ccc(O)cc1)NCCc1ccc(O)c(O)c1 (stereo not given),inactive
5,CCOC(=O)c1ncn2c1CN(C)C(=O)c1cc(F)ccc1-2,inactive
6,CN(CCOc1ccc(NS(C)(=O)=O)cc1)CCc1ccc(NS(C)(=O)=O)cc1,inactive
7,CC#C[C@]1(O)CC[C@H]2[C@@H]3CCC4=CC(=O)CCC4=C3[C@@H](c3ccc(N(C)C)cc3)C[C@@]21C,inactive
8,CCN1CCCC1CNC(=O)c1cc(S(=O)(=O)CC)c(N)cc1OC (stereo not given),inactive
9,Clc1ccccc1C(c1ccccc1)(c1ccccc1)n1ccnc1,inactive
10,CC(C)C(=O)Nc1ccc([N+](=O)[O-])c(C(F)(F)F)c1,inactive
11,Clc1ccc(C(c2ccccc2Cl)C(Cl)Cl)cc1 (stereo not given),inactive
12,COc1ccccc1OCC(O)CN1CCN(CC(=O)Nc2c(C)cccc2C)CC1 (stereo not given),inactive
13,CCC1(C)CC(=O)NC1=O (stereo not given),inactive
14,Cc1cn([C@H]2C=C[C@@H](CO)O2)c(=O)[nH]c1=O,inactive
15,COc1ccc(CCN(C)CCCC(C#N)(c2ccc(OC)c(OC)c2)C(C)C)cc1OC (stereo not given),inactive
16,Cc1cnc(C(=O)NCCc2ccc(S(=O)(=O)NC(=O)NC3CCCCC3)cc2)cn1,inactive
17,O=C(c1ccc(OCCN2CCCCC2)cc1)c1c(-c2ccc(O)cc2)sc2cc(O)ccc12,inactive
18,CC[N+](CC)(CC)CCOc1cccc(OCC[N+](CC)(CC)CC)c1OCC[N+](CC)(CC)CC,inactive
19,NC(CO)C(=O)NNCc1ccc(O)c(O)c1O (stereo not given),inactive
20,CN(C)c1nc(N(C)C)nc(N(C)C)n1,inactive

row,SMILES,Potency
1,COc1ccccc1OCCNCC(O)COc1cccc2[nH]c3ccccc3c12 (stereo not given),inactive
2,O=C1N(c2ccccc2)c2ccccc2C1(Cc1ccncc1)Cc1ccncc1,inactive
3,CC1(C)O[C@H]2CC(=O)OC[C@]23[C@H]2CC[C@@]4(C)[C@H](c5ccoc5)OC(=O)[C@H]5O[C@]54[C@]2(C)C(=O)C[C@@H]13,inactive
4,CN(C)C(=O)C(CCN1CCC(O)(c2ccc(Cl)cc2)CC1)(c1ccccc1)c1ccccc1,inactive
5,O=c1[nH]cc(F)c(=O)[nH]1,inactive
6,CN1CCC(=C2c3ccccc3C=Cc3ccccc32)CC1,inactive
7,Nc1nc2c(ncn2COC(CO)CO)c(=O)[nH]1,inactive
8,COc1ccc2[nH]cc(CCNC(C)=O)c2c1,inactive
9,O=C1Cc2cc(CCN3CCN(c4nsc5ccccc45)CC3)c(Cl)cc2N1,inactive
10,CC1(CN2CCC(n3c(=O)[nH]c4ccccc43)CC2)OCc2ccccc2-n2cccc21 (stereo not given),inactive
11,Cc1ccc(C(=O)Nc2ccc(S(=O)(=O)O)c3cc(S(=O)(=O)O)cc(S(=O)(=O)O)c23)cc1NC(=O)c1cccc(NC(=O)Nc2cccc(C(=O)Nc3cc(C(=O)Nc4ccc(S(=O)(=O)O)c5cc(S(=O)(=O)O)cc(S(=O)(=O)O)c45)ccc3C)c2)c1,3.98 µM (active)
12,OCCN(CCO)c1nc(N2CCCCC2)c2nc(N(CCO)CCO)nc(N3CCCCC3)c2n1,inactive
13,CS(=O)(=O)Nc1ccc([N+](=O)[O-])cc1Oc1ccccc1,inactive
14,CN(C)CCOC(c1ccccc1)c1ccccc1,inactive
15,Fc1ccc([C@@H]2CCNC[C@H]2COc2ccc3c(c2)OCO3)cc1,inactive
16,CN(C)CCC=C1c2ccccc2C=Cc2ccccc21,inactive
17,N[C@@H](Cc1c[nH]c2ccc(O)cc12)C(=O)O,inactive
18,NCCCCCC(=O)O,inactive
19,CC(C)Cc1ccc(C(C)C(=O)O)cc1 (stereo not given),inactive
20,Cc1cc(C(C)(C)C)c(O)c(C)c1CC1=NCCN1,inactive
